Drawing on the supplement of paper PMC6555819, this text covers PBM binding z-score for seven sequences.

What all share (experiment): PBM binding z-score (relative to random genomic background probes); higher = stronger binding; sequences stand for … in GC…GCGATTGACAGCGTAGAATGAAGG
Assay [1] deals with RARb homodimer (NR concentration 270 nM). In a few lines:
(§1)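 Ligand-free nuclear receptor dimers were applied to custom Agilent 4×180K protein-binding microarrays whose double-stranded probes carried direct-repeat seeds, single-nucleotide variants, half-site ablations and random human genomic background sequences in 34-nt variable regions. Incubation lasted 1 h. Binding z-scores were computed against the random background probes from regression-normalized fluorescence.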

The subject of assay [2] is RARg:RXRa (NR concentration 270 nM, RXRa partner concentration 90 nM). A digest of the protocol:
as §1

Assay [3] concerns RARg homodimer (NR concentration 270 nM). In a few lines: as §1
Assay [4] deals with RXRa DBDmut IVT, anti-RXR (DBD mutation: RXRa K156A/R161A, NR concentration 90 nM). A digest of the protocol:
as §1

Assay [5] has as its system RXRa homodimer (NR concentration 180 nM). A digest of the protocol: as §1
Assay [6] has as its system THRa:RXRa (NR concentration 90 nM, RXRa partner concentration 90 nM). A digest of the protocol: as §1
Assay [7] concerns THRa homodimer (NR concentration 90 nM). A digest of the protocol: as §1
Assay [8] deals with VDR homodimer (NR concentration 270 nM). In a few lines:
as §1

For GCTAATAGTTGAAAGGGCAACCGAATGATTCTCG, the PBM binding z-score in assay [1] turned out to be 2.13; in assay [2] it was 1.68; in assay [3], 1.44; in assay [4], 0.805; in assay [5] it was 1.76; in assay [6], 0.716. The PBM binding z-score was -0.4 in assay [7] and 0.235 in assay [8].

Turning to CATACTGGGCCAAGGTCATTGATCAGTCAAAGCA, the PBM binding z-score in assay [1] was found to be 3.56; in assay [2] it was 3.85; in assay [3], 3.29; in assay [4] it was 1.62; in assay [5], 3.31; in assay [6] it was 3.49. The values for the PBM binding z-score in assay [7] and in assay [8] were 2.63 and 3.71, respectively.

As for CTAGACAGGTGAGAAGGTAACTCAGCCTCGATTA, the PBM binding z-score in assay [1] is 0.253; in assay [2], 0.538; in assay [3], 0.499; in assay [4], -0.295; in assay [5], 0.228; in assay [6], 0.0525. The PBM binding z-score in assay [7] is -0.0949; in assay [8], -0.377.

Consider CATACAGGGTCAGTTAGGCCAGAGTAGGGACGGC, for which the PBM binding z-score came to 2.87 in assay [1]; 3.61 in assay [2]; 3.84 in assay [3]; 1.68 in assay [4]; 2.94 in assay [5]; 2.77 in assay [6]. Also, the results for the PBM binding z-score in assay [7] and in assay [8] were 1.04 and 1.69, respectively.

Consider CCTCACGGGTCAAGGTTATAGCACGGGTGGTACG, for which the PBM binding z-score in assay [1] is 3.31; in assay [2], 4.6; in assay [3] it was 4.55; in assay [4], -0.168; in assay [5] it was 4.92; in assay [6], 2.82. Besides, the PBM binding z-score in assay [7] was determined as 0.624; in assay [8], 1.18.

Consider AGAACGAGGGCGATGAGTTGATAGCACGGGTGGC, for which the PBM binding z-score in assay [1] is -0.239; in assay [2] it was -0.0988; in assay [3], 0.302; in assay [4], 1.06; in assay [5] it was 0.298; in assay [6], -0.0851. In addition, the PBM binding z-score is -0.71 in assay [7] and 2.17 in assay [8].

On to ATCACTAGGTAACCAAGTTCAGTGAATGCCGAAC, for which the PBM binding z-score in assay [1] was 1.26; in assay [2], 0.732; in assay [3], 0.632; in assay [4], 0.466; in assay [5] it was 0.53; in assay [6], 1.32. Further, the PBM binding z-score in assay [7] came to 0.313; in assay [8], 2.41.
